# Active and inactive are the calls of the source. How the source made its calls: active means hit-call score of the fitted dose curve at least 0.9, where 1 is the maximum; inactive means score below 0.9.
# Key:
# [1] = ATG_ISRE_CIS: Attagene CIS-FACTORIAL HepG2 Assay for human Interferon Regulatory Factor 1 (IRF1) binding to an Interferon-Stimulated Response Element (ISRE) (AID 2282948); conditions: HepG2 ISRE cis-reporter (Attagene), mRNA transcription readout; actives raise or lower the signal
# Summary of the method: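 Endogenous transcription factor activity read as reporter transcript abundance via RT-PCR and capillary electrophoresis. HepG2 cells transiently transfected, 24 h chemical exposure. Gain or loss fitted against DMSO baseline.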
# [2] = ATG_M_32_CIS: Attagene CIS-FACTORIAL HepG2 Assay for M32 Transcription Factor (Internal Marker) (AID 2282949); conditions: HepG2 Attagene cis-factorial M32 reporter, mRNA; actives raise or lower the signal;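 further: background control marker of the multiplexed CIS panel rather than a real target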
# Summary of the method: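 Transient MRTU transfection of HepG2; 24 h compound treatment; TriZol RNA, oligo(dT) RT, reporter PCR, 6-FAM primer extension, HpaI cut, CE. Gain/loss of signal vs DMSO.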
# [3] = ATG_M_06_CIS: Attagene CIS-FACTORIAL HepG2 Assay for M06 Transcription Factor (Internal Marker) (AID 2282950); conditions: HepG2 Attagene CIS-FACTORIAL M06 internal marker reporter; actives raise or lower the signal
# Summary of the method: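 Terse: HepG2, transient MRTU transfection (FuGene 6), 24 h dosing; total RNA, oligo(dT) RT, PCR, FAM label, HpaI cut, capillary electrophoresis; bidirectional fit vs DMSO baseline; background-control endpoint.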
# [4] = target: Hypoxia-inducible factor 1-alpha (Homo sapiens) (UniProt Q16665); assay: ATG_HIF1a_CIS: Attagene CIS-FACTORIAL HepG2 Assay for human Hypoxia Inducible Factor 1 (HIF1A) (AID 2282951); conditions: HepG2 Attagene cis-factorial HIF1a reporter transcription; actives raise or lower the signal
# Summary of the method: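 Measures endogenous transcription-factor activity through cis-regulated reporter mRNA in HepG2. Cells dosed 24 h; transcripts quantified by RT-PCR with 6-FAM-labelled products separated by capillary electrophoresis; DMSO serves as negative control.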
# [5] = target: Heat shock factor protein 1 (Homo sapiens) (UniProt Q00613); assay: ATG_HSE_CIS: Attagene CIS-FACTORIAL HepG2 Assay for human Heat Shock Transcription Factor 1 (HSE) (AID 2282953); conditions: HepG2 HSE cis-reporter, Attagene RNA transcription; actives raise or lower the signal
# Summary of the method: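 Read-out: fluorescence of reporter-specific RT-PCR fragments separated by capillary electrophoresis. HepG2 carrying transfected cis-element reporter units; 24 h dosing; activity fitted in both directions relative to DMSO baseline.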
# [6] = ATG_MRE_CIS: Attagene CIS-FACTORIAL HepG2 Assay for human Metal Responsive Element (MRE) (AID 2282954); conditions: HepG2 MRE cis-reporter transcription, Attagene multiplex; actives raise or lower the signal
# Summary of the method: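 Readout: capillary electrophoresis of 6-FAM-labelled, HpaI-digested RT-PCR reporter products. System: HepG2 cells carrying transient multiplexed cis reporters, dosed 24 h. Analysis: bidirectional fit, DMSO baseline.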
# [7] = ATG_PBREM_CIS: Attagene CIS-FACTORIAL HepG2 Assay for human Phenobarbital-responsive Enhancer Module (PBREM) (AID 2282955); conditions: HepG2 PBREM cis-reporter, Attagene multiplexed transcription; actives raise or lower the signal
# Summary of the method: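 Fluorescence of labelled reporter cDNA fragments, resolved by capillary electrophoresis, gives mRNA induction in transfected HepG2 cells treated for 24 h; DMSO serves as negative control and baseline.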
# [8] = target: Paired box protein Pax-6 (Homo sapiens) (UniProt P26367); assay: ATG_Pax6_CIS: Attagene CIS-FACTORIAL HepG2 Assay for human Paired Box 6 (PAX6) (AID 2282956); conditions: HepG2 CIS-FACTORIAL PAX6 reporter transcription, RNA readout; actives raise or lower the signal
# Summary of the method: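 Read-out is reporter transcript level, measured by RT-PCR with fluorescent primer extension and capillary electrophoresis after 24 h dosing of transfected HepG2 cells. Activity in either direction fitted relative to DMSO control.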
# [9] = ATG_PXRE_CIS: Attagene CIS-FACTORIAL HepG2 Assay for human Pregnane X Receptor Element (PXRE) (AID 2282957); conditions: HepG2 Attagene CIS-FACTORIAL PXRE reporter, mRNA; actives raise or lower the signal
# Summary of the method: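 After a 24 h chemical incubation, total RNA from transfected HepG2 cells was reverse-transcribed and reporter cDNA amplified, FAM-labeled, HpaI-digested and sized by capillary electrophoresis. DMSO served as baseline for bidirectional curve fitting.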
# [10] = ATG_PPRE_CIS: Attagene CIS-FACTORIAL HepG2 Assay for human Peroxisome Proliferator-activated Response Element (PPRE) (AID 2282958); conditions: HepG2 PPRE cis-element reporter, Attagene transcription factor profiling; actives raise or lower the signal
# Summary of the method: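 Cells are first transfected transiently with the multiplexed reporter library, then dosed for 24 h. Total RNA is reverse-transcribed, amplified, fluorescently end-labeled and HpaI-cut before capillary electrophoresis; activity is fitted bidirectionally against DMSO controls.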
# [11] = ATG_RORE_CIS: Attagene CIS-FACTORIAL HepG2 Assay for human RAR-related Orphan Receptor Element (RORE) (AID 2282959); conditions: HepG2 Attagene cis-factorial RORE reporter, mRNA; actives raise or lower the signal
# Summary of the method: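 Cells were HepG2 carrying transfected cis-regulated reporter constructs, dosed for 24 hours. Total RNA was reverse-transcribed and reporter cDNA amplified, fluorescently labeled and sized by capillary electrophoresis. Activity was fitted bidirectionally relative to DMSO.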
# [12] = ATG_Sox_CIS: Attagene CIS-FACTORIAL HepG2 Assay for human SRY-box transcription factor (SOX) (AID 2282960); conditions: HepG2 Attagene cis-factorial SOX reporter, mRNA; actives raise or lower the signal
# Summary of the method: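 Transient MRTU transfection of HepG2; 24 h compound incubation; TriZol RNA, oligo(dT) RT, PCR, 6-FAM primer extension, HpaI cut, CE. Bidirectional fit, DMSO = baseline.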
# [13] = target: Transcription factor Sp1 (Homo sapiens) (UniProt P08047); assay: ATG_Sp1_CIS: Attagene CIS-FACTORIAL HepG2 Assay for human Specificity Protein 1 (Sp1) (AID 2282961); conditions: HepG2 Sp1 cis-reporter transcription, actives raise or lower the signal
# Summary of the method: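 Endogenous Sp1 activity was gauged in human liver HepG2 cells bearing transfected reporter units under a cis-regulating promoter. After 24 h dosing, reporter mRNA was quantified by RT-PCR with capillary electrophoresis, and activity fitted bidirectionally versus DMSO.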
# [14] = ATG_SREBP_CIS: Attagene CIS-FACTORIAL HepG2 Assay for human Sterol Regulatory Element Binding (SREBP) (AID 2282962); conditions: HepG2 Attagene cis-factorial SREBP reporter, mRNA; actives raise or lower the signal
# Summary of the method: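 Endogenous SREBP activity read as cis-element-driven reporter transcript in transiently transfected HepG2, 24 h post-dosing; quantified via RT-PCR plus capillary electrophoresis of fluorescent fragments. Gain or loss of signal fitted relative to DMSO baseline.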
# [15] = target: Signal transducer and activator of transcription 3 (Homo sapiens) (UniProt P40763); assay: ATG_STAT3_CIS: Attagene CIS-FACTORIAL HepG2 Assay for human Signal Transducer and Activator of Transcription 3 (STAT3) (AID 2282963); conditions: HepG2, Attagene cis-factorial STAT3 reporter transcription; actives raise or lower the signal
# Summary of the method: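 Uses human liver HepG2 transiently carrying cis-regulated reporter transcription units. Following 24 h dosing, reporter mRNA induction was detected by RT-PCR and capillary electrophoresis, analysed bidirectionally versus DMSO.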
# [16] = ATG_TA_CIS: Attagene CIS-FACTORIAL HepG2 Assay for human TA Basal Promoter (AID 2282964); conditions: HepG2 Attagene CIS-factorial TA basal promoter reporter; actives raise or lower the signal
# Summary of the method: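 Transfected HepG2, 24 h compound exposure; RNA → RT-PCR → FAM primer extension → HpaI cut → CE fluorescence. Gain/loss-of-signal fitted against DMSO negative control. Background-control readout.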
# [17] = ATG_TCF_b_cat_CIS: Attagene CIS-FACTORIAL HepG2 Assay for human T-Cell-Factor with beta-catenin (TCF/b-cat) (AID 2282965); conditions: HepG2 TCF/beta-catenin cis-reporter transcription, actives raise or lower the signal
# Summary of the method: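 In this cis-format system, transfected HepG2 cells report endogenous transcription factor activity. Readout after 24 h exposure is reporter transcript abundance from RT-PCR and capillary electrophoresis, analysed for gain or loss of signal versus DMSO.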
# [18] = ATG_TAL_CIS: Attagene CIS-FACTORIAL HepG2 Assay for human TAL Basal Promoter (AID 2282966); conditions: HepG2 Attagene cis-factorial TAL promoter reporter; actives raise or lower the signal;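 further: background control endpoint measuring basal TAL promoter reporter mRNA not a specific factor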
# Summary of the method: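 Basal-promoter background-control endpoint from a multiplexed HepG2 reporter panel. Cells were exposed 24 h, then reporter mRNA was read by RT-PCR/CE fluorescence and fitted in both directions relative to DMSO.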
# [19] = target: Hepatocyte nuclear factor 6 (Homo sapiens) (UniProt Q9UBC0); assay: ATG_HNF6_CIS: Attagene CIS-FACTORIAL HepG2 Assay for human Hepatocyte Nuclear Factor 6 (HNF6) (AID 2282952); conditions: HepG2 Attagene cis-factorial HNF6 reporter transcription; actives raise or lower the signal
# Summary of the method: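 First, HepG2 cells were transfected with the multiplexed cis reporter library and dosed with chemical for 24 h. Next, RNA was reverse-transcribed, PCR-amplified and fluorescently labelled. Finally, HpaI-digested fragments were read by capillary electrophoresis.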
# Sequence of Hepatocyte nuclear factor 6 (Homo sapiens) (Q9UBC0 whole entry, looked up, the tested form may be a part): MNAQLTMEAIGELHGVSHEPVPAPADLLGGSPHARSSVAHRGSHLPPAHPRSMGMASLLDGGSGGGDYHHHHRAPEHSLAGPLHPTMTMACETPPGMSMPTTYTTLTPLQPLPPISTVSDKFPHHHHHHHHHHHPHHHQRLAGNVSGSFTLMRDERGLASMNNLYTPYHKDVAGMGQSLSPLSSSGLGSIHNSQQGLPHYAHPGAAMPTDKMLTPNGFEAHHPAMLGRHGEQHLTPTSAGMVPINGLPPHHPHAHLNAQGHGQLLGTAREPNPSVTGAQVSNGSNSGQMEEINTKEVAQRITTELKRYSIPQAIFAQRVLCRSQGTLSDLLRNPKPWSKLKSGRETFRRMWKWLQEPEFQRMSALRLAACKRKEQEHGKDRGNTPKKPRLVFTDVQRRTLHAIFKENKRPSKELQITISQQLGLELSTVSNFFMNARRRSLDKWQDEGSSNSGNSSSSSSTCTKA
# Sequence of Paired box protein Pax-6 (Homo sapiens) (P26367 whole entry, looked up): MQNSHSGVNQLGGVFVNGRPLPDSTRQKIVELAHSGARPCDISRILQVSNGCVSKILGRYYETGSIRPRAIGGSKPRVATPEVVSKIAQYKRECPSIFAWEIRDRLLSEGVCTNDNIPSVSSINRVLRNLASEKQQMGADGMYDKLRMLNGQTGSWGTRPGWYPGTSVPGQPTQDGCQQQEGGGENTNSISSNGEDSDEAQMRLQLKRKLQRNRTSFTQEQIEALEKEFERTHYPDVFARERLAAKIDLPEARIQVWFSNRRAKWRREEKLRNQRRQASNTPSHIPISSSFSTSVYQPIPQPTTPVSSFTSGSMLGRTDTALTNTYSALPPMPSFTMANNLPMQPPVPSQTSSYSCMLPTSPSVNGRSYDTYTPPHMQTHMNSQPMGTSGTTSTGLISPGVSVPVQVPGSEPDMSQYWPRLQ
# Sequence of Heat shock factor protein 1 (Homo sapiens) (Q00613 whole entry, looked up, the tested form may be a part): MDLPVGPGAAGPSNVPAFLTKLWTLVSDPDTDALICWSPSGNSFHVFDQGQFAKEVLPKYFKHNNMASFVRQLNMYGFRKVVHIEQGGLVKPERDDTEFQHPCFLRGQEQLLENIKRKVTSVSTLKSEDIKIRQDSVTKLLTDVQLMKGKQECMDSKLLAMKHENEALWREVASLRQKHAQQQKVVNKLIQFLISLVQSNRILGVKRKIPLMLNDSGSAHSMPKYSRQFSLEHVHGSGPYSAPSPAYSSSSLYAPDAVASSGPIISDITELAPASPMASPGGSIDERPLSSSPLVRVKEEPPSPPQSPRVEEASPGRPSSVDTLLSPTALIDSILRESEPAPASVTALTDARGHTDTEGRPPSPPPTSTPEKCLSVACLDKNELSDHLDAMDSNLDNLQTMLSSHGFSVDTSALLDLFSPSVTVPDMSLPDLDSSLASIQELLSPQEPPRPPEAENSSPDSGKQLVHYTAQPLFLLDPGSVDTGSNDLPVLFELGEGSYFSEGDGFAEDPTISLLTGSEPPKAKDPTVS
# Sequence of Transcription factor Sp1 (Homo sapiens) (P08047 whole entry, looked up): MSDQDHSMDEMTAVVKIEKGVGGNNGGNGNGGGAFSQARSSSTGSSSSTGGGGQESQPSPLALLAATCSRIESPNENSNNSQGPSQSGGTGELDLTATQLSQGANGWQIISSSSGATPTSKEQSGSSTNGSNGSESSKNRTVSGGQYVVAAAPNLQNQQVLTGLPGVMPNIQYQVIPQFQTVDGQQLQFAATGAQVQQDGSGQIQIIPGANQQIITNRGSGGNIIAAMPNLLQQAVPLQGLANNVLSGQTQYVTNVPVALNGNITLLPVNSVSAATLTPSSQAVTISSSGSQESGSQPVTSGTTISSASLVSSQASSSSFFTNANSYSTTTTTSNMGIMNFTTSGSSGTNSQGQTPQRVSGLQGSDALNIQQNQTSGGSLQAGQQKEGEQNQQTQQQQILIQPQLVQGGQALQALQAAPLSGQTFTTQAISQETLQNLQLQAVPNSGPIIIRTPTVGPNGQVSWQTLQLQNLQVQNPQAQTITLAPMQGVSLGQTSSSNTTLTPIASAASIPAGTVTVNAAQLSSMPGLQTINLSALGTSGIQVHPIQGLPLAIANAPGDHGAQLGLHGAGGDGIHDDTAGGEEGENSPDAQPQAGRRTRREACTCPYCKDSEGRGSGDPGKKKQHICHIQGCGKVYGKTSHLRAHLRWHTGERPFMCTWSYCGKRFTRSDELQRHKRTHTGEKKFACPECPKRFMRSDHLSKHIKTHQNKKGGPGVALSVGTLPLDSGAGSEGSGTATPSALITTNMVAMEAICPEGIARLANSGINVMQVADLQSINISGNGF
# Sequence of Signal transducer and activator of transcription 3 (Homo sapiens) (P40763 whole entry, looked up): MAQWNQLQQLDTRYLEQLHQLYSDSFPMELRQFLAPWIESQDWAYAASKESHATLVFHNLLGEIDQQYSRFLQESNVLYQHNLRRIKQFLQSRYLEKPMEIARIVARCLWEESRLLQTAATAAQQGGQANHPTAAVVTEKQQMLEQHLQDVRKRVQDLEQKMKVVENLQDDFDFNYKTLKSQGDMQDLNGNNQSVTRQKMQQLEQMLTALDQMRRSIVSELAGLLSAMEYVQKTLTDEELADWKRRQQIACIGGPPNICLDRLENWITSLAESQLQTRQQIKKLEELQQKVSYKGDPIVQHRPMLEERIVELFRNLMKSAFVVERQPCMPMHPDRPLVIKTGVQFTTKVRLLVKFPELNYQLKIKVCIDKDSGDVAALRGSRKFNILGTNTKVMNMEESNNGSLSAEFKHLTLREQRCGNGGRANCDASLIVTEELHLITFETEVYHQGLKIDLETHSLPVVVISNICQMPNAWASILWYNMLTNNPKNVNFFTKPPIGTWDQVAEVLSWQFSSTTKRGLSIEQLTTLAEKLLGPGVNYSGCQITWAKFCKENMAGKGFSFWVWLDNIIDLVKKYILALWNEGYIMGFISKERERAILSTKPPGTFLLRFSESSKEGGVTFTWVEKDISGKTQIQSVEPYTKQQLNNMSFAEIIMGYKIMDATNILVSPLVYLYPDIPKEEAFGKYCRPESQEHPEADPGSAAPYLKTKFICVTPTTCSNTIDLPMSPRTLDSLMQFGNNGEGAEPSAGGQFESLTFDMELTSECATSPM
# Sequence of Hypoxia-inducible factor 1-alpha (Homo sapiens) (Q16665 whole entry, looked up): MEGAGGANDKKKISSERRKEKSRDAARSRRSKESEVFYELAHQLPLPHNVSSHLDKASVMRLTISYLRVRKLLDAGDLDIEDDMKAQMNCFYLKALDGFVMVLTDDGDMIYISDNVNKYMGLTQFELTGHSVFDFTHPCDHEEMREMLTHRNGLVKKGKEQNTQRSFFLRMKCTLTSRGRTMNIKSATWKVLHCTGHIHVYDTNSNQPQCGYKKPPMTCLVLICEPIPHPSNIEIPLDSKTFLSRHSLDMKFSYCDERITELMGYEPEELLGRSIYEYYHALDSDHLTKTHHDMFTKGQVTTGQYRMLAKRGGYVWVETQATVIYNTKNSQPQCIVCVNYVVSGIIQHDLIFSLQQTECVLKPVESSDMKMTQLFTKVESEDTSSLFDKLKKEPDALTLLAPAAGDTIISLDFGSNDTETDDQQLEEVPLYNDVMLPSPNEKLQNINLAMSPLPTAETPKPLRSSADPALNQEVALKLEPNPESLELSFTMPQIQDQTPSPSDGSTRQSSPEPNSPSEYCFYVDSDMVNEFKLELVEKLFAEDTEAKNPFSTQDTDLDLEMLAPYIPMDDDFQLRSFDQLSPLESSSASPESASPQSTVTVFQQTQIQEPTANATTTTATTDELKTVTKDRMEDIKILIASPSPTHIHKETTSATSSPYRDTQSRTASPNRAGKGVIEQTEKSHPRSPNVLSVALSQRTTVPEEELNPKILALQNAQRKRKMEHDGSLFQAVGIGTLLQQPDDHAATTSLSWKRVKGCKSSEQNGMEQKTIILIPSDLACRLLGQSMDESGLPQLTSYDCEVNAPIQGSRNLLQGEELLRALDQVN
structure (smiles),measurement,setting,value
OCc1ccco1,outcome,[1],inactive
same,outcome,[2],inactive
same,outcome,[3],inactive
same,outcome,[4],inactive
same,outcome,[5],inactive
same,outcome,[6],inactive
same,outcome,[7],inactive
same,outcome,[8],inactive
same,AC50,[9],39.7 µM (active)
same,outcome,[10],inactive
same,outcome,[11],inactive
same,outcome,[12],inactive
same,outcome,[13],inactive
same,outcome,[14],inactive
same,outcome,[15],inactive
same,outcome,[16],inactive
same,outcome,[17],inactive
CC1CN1P(=O)(N1CC1C)N1CC1C (stereo not given),outcome,[1],inactive
same,outcome,[2],inactive
same,outcome,[3],inactive
same,outcome,[4],inactive
same,outcome,[5],inactive
same,outcome,[6],inactive
same,outcome,[7],inactive
same,outcome,[8],inactive
same,outcome,[9],inactive
same,outcome,[11],inactive
same,outcome,[12],inactive
same,outcome,[13],inactive
same,outcome,[14],inactive
same,outcome,[15],inactive
same,outcome,[16],inactive
same,outcome,[17],inactive
same,outcome,[18],inactive
CCOC(=O)CP(=O)(OCC)OCC,outcome,[1],inactive
same,outcome,[2],inactive
same,outcome,[3],inactive
same,AC50,[4],0.0931 µM (active)
same,outcome,[19],inactive
same,outcome,[5],inactive
same,outcome,[6],inactive
same,outcome,[8],inactive
same,AC50,[9],100 µM (active)
same,outcome,[10],inactive
same,outcome,[11],inactive
same,outcome,[12],inactive
same,outcome,[13],inactive
same,outcome,[14],inactive
same,outcome,[15],inactive
same,outcome,[16],inactive
same,outcome,[17],inactive
Cc1ccccc1N,outcome,[1],inactive
same,outcome,[2],inactive
same,outcome,[3],inactive
same,outcome,[4],inactive
same,outcome,[19],inactive
same,outcome,[5],inactive
same,outcome,[6],inactive
same,outcome,[7],inactive
same,outcome,[8],inactive
same,outcome,[9],inactive
same,outcome,[11],inactive
same,outcome,[12],inactive
same,outcome,[13],inactive
same,outcome,[14],inactive
same,outcome,[15],inactive
same,outcome,[16],inactive
same,outcome,[17],inactive
same,outcome,[18],inactive
ClCCBr,outcome,[1],inactive
same,outcome,[2],inactive
same,outcome,[3],inactive
same,outcome,[4],inactive
same,outcome,[6],inactive
same,outcome,[7],inactive
same,outcome,[8],inactive
same,outcome,[9],inactive
same,outcome,[10],inactive
same,outcome,[11],inactive
same,outcome,[12],inactive
same,outcome,[13],inactive
same,outcome,[14],inactive
same,outcome,[15],inactive
same,outcome,[16],inactive
same,outcome,[17],inactive
